Reference: PubChem BioAssay (NCATS)
Records with an inconclusive call do not appear. Unmarked numbers belong to inactive results. Calls of active or inactive are those of the source. Calls follow the shape of the dose curve; as a rule, active = well fitted inhibition curve with a large enough effect; inconclusive = small, poorly fitted or top-dose-only effect; inactive = flat fitted curve, though single readings scatter.

The molecules below were run on ATS189 (assay: qHTS profiling for inhibitors of Plasmodium falciparum proliferation (AID 504749;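 also: 0% = DMSO vehicle and full inhibition = artemisinin control; nearly all actives have a fitted effect of over 60% in size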)). Conditions: P. falciparum in erythrocytes, SYBR Green DNA, 72 h; series mostly up to 28.7 µM; activity, negative = inhibition: at the top concentration.
How it was run: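 In a 72 h erythrocytic culture (37 C, humidified, 5% CO2) at 2.5% hematocrit and 0.3% starting parasitemia, compounds were tested; SYBR Green I in detergent lysis buffer stained parasite DNA overnight.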

Structure (SMILES) | activity, negative = inhibition | Potency
O=C1NCC2(CCN(CCc3ccccc3)CC2)O1 | 1.01% | 
CC(=O)CCCCn1c(=O)c2c(ncn2C)n(C)c1=O | 8.84% [at 12.8 µM] | 
CCOC(=O)O[C@]1(C(=O)OCCl)CC[C@@H]2[C@H]3CCC4=CC(=O)C=C[C@]4(C)[C@@H]3[C@@H](O)C[C@@]21C | -12.4% | 
CC(=O)c1ccc(S(=O)(=O)NC(=O)NC2CCCCC2)cc1 | 1.2% | 
O=c1[nH]cnc2c1ncn2[C@H]1CC[C@@H](CO)O1 | -28.8% | 
NCCS | 9.52% | 
O=C(O)c1cc(-c2ccccc2)nc2ccccc12 | 13.5% | 
COc1ccccc1N1CCN(CCCNc2cc(=O)n(C)c(=O)n2C)CC1 |  | inactive
C[C@@H](O)[C@H]1C(=O)N2C(C(=O)O)=C(S[C@@H]3CN[C@H](C(=O)N(C)C)C3)[C@H](C)[C@H]12 | 2.82% | 
CN(C)CCC(c1ccccc1)c1ccccn1 (stereo not drawn) | 5.91% | 
NC(N)=Nc1nc(CSCC/C(N)=N/S(N)(=O)=O)cs1 | 1.46% | 
O=C(O)Cc1cccc2ccccc12 | 1.93% | 
O=C1NC(=O)C(c2ccccc2)(c2ccccc2)N1 | 1.81% | 
O=C1Nc2ccc(Cl)cc2C(C#CC2CC2)(C(F)(F)F)O1 (stereo not drawn) | -18.4% | 
CCN(CC)CCOC(=O)c1ccc(N)cc1 | 3.57% [at 12.8 µM] | 
CCN1CCC[C@H]1CNC(=O)c1cc(S(N)(=O)=O)ccc1OC | 0.45% | 
Cc1cccc(C)c1OCC(C)N (stereo not drawn) | 14.9% | 
C[N+](C)(C)CCCCCC[N+](C)(C)C | 4.1% | 
CCN(CC)CCNC(=O)c1ccc(N)cc1 | 10.7% | 
O=C(NCCN1CCOCC1)c1ccc(Cl)cc1 | 9.26% | 
CC1(C)O[C@H]2C[C@@H]3[C@H]4CCC5=CC(=O)C=C[C@]5(C)[C@@]4(F)[C@@H](O)C[C@]3(C)[C@]2(C(=O)CO)O1 | -4.07% | 
CCN(CC)C(=O)c1ccc(O)c(OC)c1 |  | inactive
CCCNC(=O)NS(=O)(=O)c1ccc(Cl)cc1 | 13.4% | 
